Screening data as filed in PubChem BioAssay.
G9a block: inhibitors of human histone lysine methyltransferase G9a; hit rate 8.8% among 350,000; G9a H3K9 monomethylation, AlphaScreen, 2 h; Potency, µM (titrated, usually from 102 µM), for the others: at the highest dose activity, negative = inhibition, usual class: inhibitors; Q96KQ7; AID 504332; note: % is set by controls: 0 for no effect and ±100 for the full control effect; nearly all actives have a fitted effect of over 75% in size
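Signal arises when biotinylated H3K9 peptide, once monomethylated, bridges streptavidin donor and antibody-captured acceptor beads. Enzyme at 20 nM was preincubated 15 min with test compounds; peptide 500 nM and SAM 20 uM then reacted for 2 h.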
BAZ2B inh: inhibitors of human BAZ2B bromodomain; Q9UIF8; AlphaScreen BAZ2B-H3K14Ac peptide displacement; hit rate 4.4% among 360,000; Potency, µM (titrated, usually from 114 µM), for inactives: at the top dose activity change, negative = inhibition, hits mostly inhibitors; AID 504333; note: % is set by controls: 0 for no effect and ±100 for the full control effect; nearly all actives have a fitted effect of over 60% in size
Target sequence (Q9UIF8 whole entry, looked up): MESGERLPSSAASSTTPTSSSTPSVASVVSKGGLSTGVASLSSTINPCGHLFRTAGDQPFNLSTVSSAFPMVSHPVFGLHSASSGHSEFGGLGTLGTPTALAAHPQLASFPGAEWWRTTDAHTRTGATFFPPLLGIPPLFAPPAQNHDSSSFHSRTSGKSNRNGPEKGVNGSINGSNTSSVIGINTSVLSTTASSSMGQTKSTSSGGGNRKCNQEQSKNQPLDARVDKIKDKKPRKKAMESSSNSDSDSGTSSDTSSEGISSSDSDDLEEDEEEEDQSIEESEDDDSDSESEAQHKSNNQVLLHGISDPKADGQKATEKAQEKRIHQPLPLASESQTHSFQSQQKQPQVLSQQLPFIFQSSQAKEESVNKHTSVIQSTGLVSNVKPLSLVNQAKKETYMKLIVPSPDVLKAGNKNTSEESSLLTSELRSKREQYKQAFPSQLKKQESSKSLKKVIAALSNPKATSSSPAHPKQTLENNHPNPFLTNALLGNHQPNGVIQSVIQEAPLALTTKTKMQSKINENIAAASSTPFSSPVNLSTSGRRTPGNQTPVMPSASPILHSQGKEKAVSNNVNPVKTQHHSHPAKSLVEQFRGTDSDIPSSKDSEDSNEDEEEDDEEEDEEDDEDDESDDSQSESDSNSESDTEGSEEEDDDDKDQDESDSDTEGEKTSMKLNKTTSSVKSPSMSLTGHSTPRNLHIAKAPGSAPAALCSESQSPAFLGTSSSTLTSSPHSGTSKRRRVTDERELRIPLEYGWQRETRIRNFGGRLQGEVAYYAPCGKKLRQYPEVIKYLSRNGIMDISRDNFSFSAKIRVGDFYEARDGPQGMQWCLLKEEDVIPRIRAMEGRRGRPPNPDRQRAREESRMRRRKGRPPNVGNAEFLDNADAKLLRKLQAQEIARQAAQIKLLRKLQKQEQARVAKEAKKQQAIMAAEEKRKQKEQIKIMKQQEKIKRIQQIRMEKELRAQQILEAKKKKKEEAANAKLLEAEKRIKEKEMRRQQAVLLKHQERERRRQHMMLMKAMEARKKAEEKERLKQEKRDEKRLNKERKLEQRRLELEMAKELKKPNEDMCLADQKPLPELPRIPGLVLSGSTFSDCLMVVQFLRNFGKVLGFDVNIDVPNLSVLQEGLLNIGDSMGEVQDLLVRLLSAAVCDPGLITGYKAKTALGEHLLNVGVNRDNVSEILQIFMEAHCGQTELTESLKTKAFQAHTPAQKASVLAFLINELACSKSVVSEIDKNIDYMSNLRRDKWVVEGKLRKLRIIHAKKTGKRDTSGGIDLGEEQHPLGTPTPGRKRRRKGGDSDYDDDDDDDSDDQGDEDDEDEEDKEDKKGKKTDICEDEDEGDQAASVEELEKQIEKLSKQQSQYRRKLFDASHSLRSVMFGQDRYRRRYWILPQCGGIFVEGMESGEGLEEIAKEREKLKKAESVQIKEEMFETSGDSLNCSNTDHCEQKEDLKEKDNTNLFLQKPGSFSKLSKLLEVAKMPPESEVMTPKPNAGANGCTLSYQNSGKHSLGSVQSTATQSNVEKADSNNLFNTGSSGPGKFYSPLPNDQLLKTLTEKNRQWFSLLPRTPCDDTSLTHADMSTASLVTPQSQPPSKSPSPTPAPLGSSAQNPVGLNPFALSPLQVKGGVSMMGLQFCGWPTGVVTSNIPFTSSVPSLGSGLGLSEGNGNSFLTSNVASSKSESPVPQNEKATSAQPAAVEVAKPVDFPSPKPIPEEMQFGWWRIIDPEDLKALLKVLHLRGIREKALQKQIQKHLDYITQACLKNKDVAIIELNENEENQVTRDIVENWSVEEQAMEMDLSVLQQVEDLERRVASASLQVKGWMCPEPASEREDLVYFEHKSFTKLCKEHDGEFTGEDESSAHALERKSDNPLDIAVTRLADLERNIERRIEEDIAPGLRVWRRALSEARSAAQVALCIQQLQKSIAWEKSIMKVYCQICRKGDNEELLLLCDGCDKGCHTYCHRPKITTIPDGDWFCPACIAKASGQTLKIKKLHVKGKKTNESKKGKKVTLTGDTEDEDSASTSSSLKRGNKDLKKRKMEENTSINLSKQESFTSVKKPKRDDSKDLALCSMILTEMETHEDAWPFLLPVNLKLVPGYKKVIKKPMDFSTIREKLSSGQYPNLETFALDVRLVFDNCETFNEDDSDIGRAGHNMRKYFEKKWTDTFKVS
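Compounds, titrated to a top concentration of 110 uM, were incubated 30 min at room temperature with preformed BAZ2B/acetyl-K14 H3 peptide complex (50 nM each). Proximity signal was measured by AlphaScreen after 20 min with beads.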
JMJD2A Tudor: inhibitors of human JMJD2A Tudor domain; AID 504339; hit rate 4.4% among 390,000; Potency, µM (top dose mostly 114 µM), for the others: at the highest dose activity change, negative = inhibition, hits mostly inhibitors; AlphaScreen JMJD2A-Tudor / H3K4me3 peptide binding; O75164; note: % is set by controls: 0 for no effect and ±100 for the full control effect; nearly all actives have a fitted effect of over 50% in size
HP1b binding inh: HP1-beta chromodomain-methylated histone interaction inhibition; hit rate 0.56% among 390,000; Potency, µM (titrated, usually from 114 µM), inactives show at the top dose activity change, negative = inhibition, most hits filed as inhibitors; AlphaScreen HP1-beta / biotin-H3K9me3 peptide binding; P83916; note: nearly all actives have a fitted effect of over 70% in size
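Compound inhibition of the preformed complex between 50 nM HP1-beta and 50 nM biotinylated H3K9me3 peptide was read by AlphaScreen. Buffer was PBS pH 7.4 with 0.01% Tween-20. Incubations ran 30 min at room temperature, with 10 ug/mL donor/acceptor beads.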
GLS inh: inhibitors of human glutaminase (GLS) | GLS enzymatic activity, qHTS titration | Potency, µM (top dose mostly 45.5 µM), for the others: at the top dose activity change, negative = inhibition, usual class: inhibitors | hit rate 0.21% among 410,000 | AID 624170; note: % is set by controls: 0 for no effect and ±100 for the full control effect
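Assay buffer: 45 mM KH2PO4 pH 8.2, 0.02% Tween-20. hKGA acts on L-glutamine (1 mM solution added); product glutamate is reported by an oxidase/peroxidase Amplex Red coupling, with fluorescence taken at baseline and 30 min.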
* = called active by the depositor; ? = inconclusive; / = no result given; [ ] = another dose, or the depositor's remark. The list is not random: actives were taken first. Their share in the collection is about 10%. Calls come from the whole dose curve; as a rule, active = well fitted curve in the direction sought with a large enough effect; inconclusive = small, poorly fitted or top-dose-only effect, or another doubt; inactive = no such curve, though single readings can be large; an effect the other way counts as inactive or inconclusive. Potency is the fitted concentration of half-maximal effect.

SMILES | G9a block | BAZ2B inh | JMJD2A Tudor | HP1b binding inh | GLS inh
Cc1ccccc1C1c2[nH]c3ccccc3c2CCN1CCCn1cccn1 (configuration not stated) | ? | ? | ? | -17% | 9%
O=C(Nc1ccc(S(=O)(=O)Nc2ncccn2)cc1)c1cccc(Cl)c1 | 4%[59 µM] | 1% | 1% | 42% | 0%
Cn1c(/C(C#N)=C/c2ccccc2Br)nc2ccccc21 | 0.4µM* | 10% | -17% | 40% | -17%
Cn1ncc(Br)c1C(=O)N1CCCC1 | / | 5% | -1% | 23% | 19%
CCCCC1(Br)C(=O)N(c2ccccc2)N(c2ccccc2)C1=O | ? | ? | 18µM* | ? | 43%
Cc1nc2c(ccc3nc(NC(=O)c4ccc5c(c4)OCCO5)sc32)s1 | 28µM* | -37% | ? | 30% | -30%
c1ccc2c(NCCc3c[nH]c4ccccc34)c3ccccc3nc2c1 | -11%[2.33 µM] | 35µM* | 50µM* | -7% | 9%
O=C(Oc1ccc(Cl)c2cccnc12)c1cccnc1 | 1% | 56µM* | -26% | 45% | 0%
COc1ccc(-c2nc(C#N)c(NCCc3ccccc3)o2)cc1OC | ? | 45µM* | ? | -31% | -7%
O=c1[nH]c2ccccc2c(O)c1O | 0.71µM* | 2% | 50µM* | ? | 5.6µM*
CC(Oc1cccc(Cl)c1)C(=O)Nc1ccc(S(=O)(=O)NC2=NCCCCC2)cc1 (configuration not stated) | 35µM* | 6% | -18% | 9% | 20%
Cc1ccc(C(C)C)c(OCC(=O)Nc2ccccc2N2CCN(C)CC2)c1 | -4%[12.7 µM] | ? | ? | -19% | 4%
Cc1ccc(C)c(S(=O)(=O)N2CCN(C(=O)Cc3ccccc3)CC2)c1 | 4%[0.501 µM] | 2% | 4% | 22% | -11%
O=C(Cc1ccc(Cl)cc1)Nc1ccc(N2CCCC2)cc1 | ? | -3% | 4% | 11% | -4%
CC1(c2ccc3c(c2)OCO3)NC(=O)N(CC(=O)Nc2ccccc2[N+](=O)[O-])C1=O (configuration not stated) | ? | 0% | -19% | 9% | 6%
Cc1ccc(-c2nc(NCCN(C)C)c3ccccc3n2)cc1 | -5% | 2% | -16% | 11% | -1%
Cc1ccc(C2CC(=O)NC(SCc3ccccc3)=C2C#N)cc1 (configuration not stated) | -10%[59 µM] | -12% | 89µM* | -10% | 16%
COc1cccc(NC(=O)CN(C)C(=O)c2cc3c(s2)CCC(C)C3)c1 (configuration not stated) | -7%[12.7 µM] | 2% | -23% | 7% | 0%
CSc1nc2nc3c(cc2c(=O)n1-c1ccccc1C)CCCC3 | 7.1µM* | -16% | 1% | 34% | 2%
O=C(Cc1ccc(F)cc1)Nc1cccc2cccnc12 | 45%[59 µM] | 12% | 29% | 55% | 7%
COc1cc(/C=N/n2c(C3CCCCC3)n[nH]c2=S)cc(OC)c1O | 2µM* | -18% | 2.8µM* | ? | 9%
O=C(O)/C=C/C(=O)Nc1cccnc1 | -13%[59 µM] | -25% | 3% | 49% | -7%
Oc1ccc(Br)cc1/C=N/Nc1ncc(-c2ccccc2)cn1 | 17% | -14% | -24% | 33% | 0%
Cn1nnc(NC(=O)c2cccs2)n1 | 7% | 5% | -13% | 13% | 0%
CCc1cccc(OCC(=O)Nc2c[nH]c(=O)[nH]c2=O)c1 | 4% | 0% | 2%[11.4 µM] | 23% | 5%
SMILES | G9a block | BAZ2B inh | JMJD2A Tudor | HP1b binding inh | GLS inh
COc1cc(/C=N\Nc2nc(-c3ccc(C)cc3)c(NC(C)=O)s2)ccc1O | -120%[59 µM] | 40µM* | -27%[11.4 µM] | 28µM* | -17%
O=C(Cc1ccc(Cl)cc1)Nc1ncc([N+](=O)[O-])s1 | 35µM* | -12% | -31% | -5% | 3%
Cc1ccc(S(=O)(=O)N(C)c2ccccc2C(=O)N2CCCC2)cc1 | / | 7% | -9% | 11% | -1%
Cc1cc(N2CCCCC2)ccc1[N+](=O)[O-] | ? | ? | -24% | -1% | 5%
COc1cccc(C(=O)NCC(c2ccc(N(C)C)cc2)N2CCc3ccccc32)c1OC (configuration not stated) | -43%[12.7 µM] | 14µM* | 10µM* | ? | 31%
CS(=O)(=O)c1ccc(NCCc2ccccn2)c([N+](=O)[O-])c1 | -1% | -7% | -18% | -12% | 6%
